Some of the results follow. Records with an inconclusive call do not appear. Unmarked numbers belong to inactive results. Activity calls are given as the source filed them. The call rests on the fitted dose curve; in most records, active means well fitted inhibition curve with a large enough effect; inconclusive means small, poorly fitted or top-dose-only effect; inactive means no such curve, though single readings can be large or run the other way.
Assay: qHTS of pediatric cancer cell lines to identify multiple opportunities for drug repurposing: Orthogonal 3D viability screen for MG 63 (6-TG R) cells
Settings: MG-63 (6-TG R) 3D spheroid viability, PI/Hoechst imaging, 72 h; series mostly up to 30.7 µM; activity, negative = reduced viability: at the top concentration
Source text: Drug repurposing or repositioning has been offered as a strategy for drug development in oncology programs. This approach has special potential for childhood cancers and other rare or orphan diseases, where the expected return on new drug development has been a disincentive to pharmaceuticals. […] In this project we exploit the poly-pharmacology of drugs to discover new indications via phenotypic screening of a panel of 19 well-characterized cell lines derived from solid tumors seen in children and adolescents. The goal is to identify approved drugs with previously unrecognized anticancer properties that has the potential to reveal new mechanisms and biological processes involved in carcinogenesis or drug resistance. We employed a titration-based paradigm (quantitative high-throughput screening or qHTS), where all compounds were tested at multiple concentrations for their effect on cell viability. Concentration-response curves (CRCs) were derived directly from the primary screen, and both potency and efficacy values were used to identify compounds with robust bioactivity profiles. […] These two assays will be used to validate active compounds and assess the correlation of compound's potency in 2D vs 3D cultures on selected cell lines. Assay Submitter: Nathalia J. Martinez, National Center for Advancing Translational Sciences, National Institutes of Health, Rockville, MD, USA; email: natalia.martinez@nih.gov Shen, M et al. Quantitative high-throughput phenotypic screening of pediatric cancer cell lines identifies multiple opportunities for drug repurposing. Oncotarget 2017 Dec 19;9(4):4758-4772. PMID 29435139.
The cells were obtained from University of North Carolina (UNC), Pediatric Preclinical Testing Program (PPT), and Coriell Institute (CI). qHTS viability in 3D culture: Cells were assayed in phenol red-free growth media at a density of 1,000 cells/well, with the exception of Daoy, and SH-N-SH which were assayed at 1,500 cells/ well. Thirty muL of cells were dispensed into 384-well, ULA, round bottom plates (Corning) using a Multidrop dispenser. […] Spheroid viability was first determined by high-content imaging using Hoechst 33342 and Propidium Iodide (PI, ThermoFisher Scientific), followed by addition of CellTiter-Glo 3D (Promega). […] Plates were incubated for 30 min at RT on a VWR microplate shaker (300 rpm) and analyzed for luminescence intensity using a ViewLux High-throughput CCD imager equipped with clear filters. […] The data were exported to Excel, and the average fluorescent intensities were used to calculate the ratio of PI over Hoechst, which was used to quantify viability. […]

SMILES	Potency	activity, negative = reduced viability [%]
CC[C@H]1CN2CCc3cc(OC)c(OC)cc3[C@@H]2C[C@@H]1C[C@H]1NCCc2cc(OC)c(OC)cc21	810 nM (active)	–
COc1c(C)c2c(c(O)c1C/C=C(\C)CCC(=O)O)C(=O)OC2	909 nM (active)	–
CC[C@]1(O)C[C@@H]2CN(CCc3c([nH]c4ccccc34)[C@@](C(=O)OC)(c3cc4c(cc3OC)N(C)[C@H]3[C@@](O)(C(=O)OC)[C@H](OC(C)=O)[C@]5(CC)C=CCN6CC[C@]43[C@@H]65)C2)C1	–	12
CC(NCc1ccc2c(c1)nc(NC(=O)c1ccc(-c3cn[nH]c3)s1)n2CC(C)(C)O)C(C)(C)C (centres undefined)	722 nM (active)	–
